# Screen size: about 4,300 compounds; about 4,000 (93%) were called active. The set was probably picked from earlier hits. Not all results are given here. Values without a mark were called inactive.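 How the source made its calls: active means inhibition above its plate's cutoff, the mean test-well inhibition plus 3 SD (cut at about 4.8% in these data); inactive means the rest.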
# Experiment: displacement of TO-PRO-1 from CAG DNA duplex, counter-screen for rCAG RNA repeat binder project, biochemical, fluorescence, TO-PRO-1 dye, d(CAG) DNA oligo (AID 652068);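 further: 0% = DNA dye mix with DMSO and 100% = 100 µM mitoxantrone; hits displace the dye from DNA and so lower well fluorescence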
# Conditions: d(CAG) DNA oligo TO-PRO-1 dye displacement, at 3 µM, stronger effect = higher value
row,SMILES,inhibition
1,CC/C(=N\NC(=O)c1ccccc1O)c1c(O)n(Cc2ccccc2)c(=O)[nH]c1=O,36.7% (active)
2,COc1cccc(N2C(=O)NC(=O)/C(=C\c3ccc([N+](=O)[O-])s3)C2=O)c1,19.4% (active)
3,O=C1CC(=O)N(Cc2ccccc2)C(=O)N1CCCCCCN1C(=O)CC(=O)N(Cc2ccccc2)C1=O,22.6% (active)
4,O=C1NC(=O)N(Cc2ccco2)C(=O)/C1=C\c1ccc(-c2ccc(F)cc2)o1,13.1% (active)
5,O=C1NC(=O)N(c2ccccc2)C(=O)/C1=C/c1ccc([N+](=O)[O-])s1,25.7% (active)
6,COc1ccc(N2C(=O)/C(=C/c3ccco3)C(=O)NC2=S)cc1,61.4% (active)
7,COc1ccc2c(c1)[C@@]13CCCCC1[C@@H](C2)NCC3 (some centres not stated),-5.51%

# Source: PubChem BioAssay AID652068 (The Scripps Research Institute Molecular Screening Center, 2013)
